Hit rate of the full screen: of about 1,200 compounds, about 65 (5%) were called active.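 How the source made its calls: active means at either tested dose, response and 90th-percentile vesicle-stain brightness of CD8 cells under set limits and under 9% cells vesicle-bound; inactive means the rest.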 The list comes from a sample in which actives are over-represented; it also holds similar structures and randomly drawn compounds.

The source of these data is PubChem BioAssay AID2810 (NMMLSC, 2010).

A short description of the assay: modulators of CD8 T cell-vesicle binding, confirmation, cherry-picked primary hits, two concentrations (AID 2810).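 On percent response (vesicle binding): ratio of mean FL2 vesicle stain of CD8+ cells to that row's control.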 To be noted: 2C CD8+ T cell-vesicle binding, flow cytometry; for double positive events: CD8+/vesicle+ events. (In general: In flow cytometry, cells or beads pass a laser one at a time.)
Where [1] appears, read: at 15.4 µM, stronger effect = lower value.

Consider `Cc1ccc(O)c(CCc2ccccc2)n1`, for which the double positive events is, setting by setting: (at 7.7 µM) 15.8%; under setting [1], 2.8%. Besides, the percent response (vesicle binding) under setting [1] was 113% (inactive) and the percent response (vesicle binding) (response, at 7.7 µM) came to 128%.

For the molecule `Cc1ccc(CN2CC(=O)N3[C@H]4c5cc(C)ccc5OC[C@@H]4[C@H](c4ccccc4)[C@]3(C)C2=O)cc1`, the double positive events (at 7.7 µM) stood at 8.3% and the double positive events under setting [1] turned out to be 11.2%. Also, the percent response (vesicle binding) reads like this: under setting [1], 109% (inactive); (response, at 7.7 µM) 231%.

Take `Cc1ccc(C(=O)NC(C)CCc2ccccc2)cc1[N+](=O)[O-]` (configuration not stated): the double positive events amounted to 27% (at 7.7 µM) and 32.4% under setting [1]. In addition, the percent response (vesicle binding) under setting [1] is 199% (inactive) and the percent response (vesicle binding) (response, at 7.7 µM) is 481%.

As to `C/C(=N\NC(=O)Cn1cc([N+](=O)[O-])cn1)c1ccco1`, the double positive events (at 7.7 µM) was found to be 23.5% and the double positive events under setting [1] is 26.1%. The percent response (vesicle binding) under setting [1] was 268% (inactive) and the percent response (vesicle binding) (response, at 7.7 µM) stood at 291%.

Molecule `Cc1ccc(NC(=O)C2c3ccccc3Oc3ccccc32)c(C)c1` gave a double positive events (at 7.7 µM) of 12.5% and a double positive events under setting [1] of 28.2%. The percent response (vesicle binding) is, setting by setting: under setting [1], 175% (inactive); (response, at 7.7 µM) 230%.

On to `Cc1nnc(NC(=O)c2ccc(S(=O)(=O)N(C)c3ccccc3)cc2)s1`, for which the double positive events reads like this: (at 7.7 µM) 9.6%; under setting [1], 37.9%. Also, the percent response (vesicle binding) under setting [1] was 156% (inactive) and the percent response (vesicle binding) (response, at 7.7 µM) worked out at 134%.

`Cc1ccc(S(=O)(=O)N2CCN(c3ncnc4ccccc34)CC2)cc1`: the double positive events is, setting by setting: (at 7.7 µM) 6.7%; under setting [1], 15.5%. Besides, the percent response (vesicle binding) by setting is: under setting [1], 103% (inactive); (response, at 7.7 µM) 116%.

With `COc1cc(C(C)=O)ccc1O`, the double positive events is 24% (at 7.7 µM) and 6.3% under setting [1]. The percent response (vesicle binding) runs as follows: under setting [1], 114% (inactive); (response, at 7.7 µM) 362%.

For the molecule `CCN1CCN(c2ccc(NC(=O)c3cc4ccccc4cc3OC)cc2C)CC1`, the double positive events is, setting by setting: (at 7.7 µM) 21.2%; under setting [1], 1.8%. The percent response (vesicle binding) was 55.9% (active) under setting [1] and 373% (response, at 7.7 µM).

As for `CC(C)(C)NC(=O)COc1ccc(CNCc2ccccn2)cc1`, the double positive events by setting is: (at 7.7 µM) 21.6%; under setting [1], 5.1%. Also, the percent response (vesicle binding) under setting [1] was 32.8% (active) and the percent response (vesicle binding) (response, at 7.7 µM) worked out at 227%.

`COc1ccccc1CNC(=O)CN(Cc1ccc(Cl)cc1)S(C)(=O)=O` had a double positive events (at 7.7 µM) of 25.3% and a double positive events under setting [1] of 7.2%. The percent response (vesicle binding) was 127% (inactive) under setting [1] and 441% (response, at 7.7 µM).

As to `Cc1c(NS(=O)(=O)CC23CCC(CC2=O)C3(C)C)c(=O)n(-c2ccccc2)n1C` (configuration not stated), the double positive events reads like this: (at 7.7 µM) 14.2%; under setting [1], 1.9%. The percent response (vesicle binding) is 37.7% (active) under setting [1] and 260% (response, at 7.7 µM).

Take `CCn1nc(C(=O)NCCc2ccc3c(c2)OCCO3)c2ccccc2c1=O`: the double positive events was determined as 9.8% (at 7.7 µM) and 15.2% under setting [1]. In addition, the percent response (vesicle binding) reads like this: under setting [1], 173% (inactive); (response, at 7.7 µM) 148%.

Regarding `Cc1cccc(Nc2nc(-c3ccccn3)cs2)n1`, the double positive events reads like this: (at 7.7 µM) 28.1%; under setting [1], 5.2%. The percent response (vesicle binding) runs as follows: under setting [1], 46.7% (active); (response, at 7.7 µM) 538%.

Take `CCn1cc(CNC(=O)c2ccc(Cl)c([N+](=O)[O-])c2)c(C)n1`: the double positive events runs as follows: (at 7.7 µM) 18.4%; under setting [1], 8.4%. Also, the percent response (vesicle binding) under setting [1] was 244% (inactive) and the percent response (vesicle binding) (response, at 7.7 µM) is 301%.

Regarding `O=C(NCC(=O)N1CCN(C(=O)c2ccccc2)CC1)c1ccccc1`, the double positive events (at 7.7 µM) was 13.6% and the double positive events under setting [1] turned out to be 10.6%. Also, the percent response (vesicle binding) under setting [1] was 148% (inactive) and the percent response (vesicle binding) (response, at 7.7 µM) is 158%.

In turn, `CCCCCC(=O)N[C@@H](c1ccccc1)[C@@H](O)C(=O)O[C@H]1C[C@@]2(O)[C@@H](OC(=O)c3ccccc3)C3[C@](C)(C(=O)[C@H](OC(C)=O)C(=C1C)C2(C)C)[C@@H](O)C[C@H]1OC[C@@]31OC(C)=O` (some centres not stated) gave a double positive events (at 7.7 µM) of 16.4% and a double positive events under setting [1] of 12%. Also, the percent response (vesicle binding) under setting [1] is 252% (inactive) and the percent response (vesicle binding) (response, at 7.7 µM) worked out at 302%.

On to `CCOc1ccc(CCNC(=O)c2cccc(-n3cnnn3)c2)cc1OCC`, for which the double positive events was 7.9% (at 7.7 µM) and 4.2% under setting [1]. Besides, the percent response (vesicle binding) was 39.3% (active) under setting [1] and 237% (response, at 7.7 µM).

In the case of `COc1ccc(NS(=O)(=O)c2cc(NC(=O)C3CC3)ccc2N2CCCCC2)cc1`, the double positive events was found to be 9.3% (at 7.7 µM) and 3.4% under setting [1]. Besides, the percent response (vesicle binding) runs as follows: under setting [1], 36.1% (active); (response, at 7.7 µM) 138%.

In the case of `C/C(=N\NC(=O)c1ccc(Br)o1)c1cc2c(cc1NC(=O)CCC(=O)O)OCO2`, the double positive events worked out at 36.2% (at 7.7 µM) and 13.6% under setting [1]. Also, the percent response (vesicle binding) reads like this: under setting [1], 208% (inactive); (response, at 7.7 µM) 305%.

In the case of `CCOC(=O)C1CCN(C(=O)c2cccc(S(=O)(=O)NCc3ccccc3)c2)CC1`, the double positive events runs as follows: (at 7.7 µM) 16.4%; under setting [1], 18.8%. Moreover, the percent response (vesicle binding) under setting [1] was 420% (inactive) and the percent response (vesicle binding) (response, at 7.7 µM) was 128%.

Turning to `COCCN1C(=O)C(=O)/C(=C(/O)c2cccc(OC)c2)C1c1ccc(C)o1` (configuration not stated), the double positive events (at 7.7 µM) came to 12.5% and the double positive events under setting [1] is 16.5%. For the same molecule, the percent response (vesicle binding) reads like this: under setting [1], 205% (inactive); (response, at 7.7 µM) 173%.

For `CCOC(=O)C(c1ccccc1)N1CCN(c2ccc(OC)cc2)CC1` (configuration not stated), the double positive events (at 7.7 µM) worked out at 13.2% and the double positive events under setting [1] came out at 29.9%. The percent response (vesicle binding) reads like this: under setting [1], 388% (inactive); (response, at 7.7 µM) 255%.

As for `O=C(N/N=C/c1c(O)n(Cc2ccco2)c(=O)[nH]c1=O)c1ccccc1`, the double positive events is 36.4% (at 7.7 µM) and 21.6% under setting [1]. For the same molecule, the percent response (vesicle binding) by setting is: under setting [1], 275% (inactive); (response, at 7.7 µM) 418%.

For `CCOc1ccc(-c2nc(N)ncc2-c2ccccc2)c(O)c1`, the double positive events reads like this: (at 7.7 µM) 4.3%; under setting [1], 34.2%. The percent response (vesicle binding) runs as follows: under setting [1], 276% (active); (response, at 7.7 µM) 51.6%.

In the case of `CC1(C)Cc2c(C#N)c(NC3CCCCC3)nc(-c3ccco3)c2CO1`, the double positive events was 5.9% (at 7.7 µM) and 2.8% under setting [1]. Besides, the percent response (vesicle binding) reads like this: under setting [1], 33.8% (active); (response, at 7.7 µM) 107%.

Regarding `O=C(c1ccc(Cl)cc1)N1CCC(C(=O)N2CCN(c3ncccn3)CC2)CC1`, the double positive events runs as follows: (at 7.7 µM) 27.3%; under setting [1], 6.4%. In addition, the percent response (vesicle binding) is, setting by setting: under setting [1], 173% (inactive); (response, at 7.7 µM) 114%.

`Cc1noc(C)c1COc1ccc(C(=O)NCc2cccs2)cc1`: the double positive events by setting is: (at 7.7 µM) 6.2%; under setting [1], 22.1%. Also, the percent response (vesicle binding) is 165% (inactive) under setting [1] and 120% (response, at 7.7 µM).

For `CC(C)(C)C(=O)Nc1ccc2c(c1)OCCOCCOc1cc(NC(=O)C(C)(C)C)ccc1OCCOCCO2`, the double positive events by setting is: (at 7.7 µM) 22.2%; under setting [1], 25.5%. Besides, the percent response (vesicle binding) is, setting by setting: under setting [1], 251% (inactive); (response, at 7.7 µM) 910%.

`O=C(NN1C(=O)C2C3C=CC([C@H]4CC34)[C@@H]2C1=O)c1ccc(Br)cc1` (some centres not stated): the double positive events was found to be 33.5% (at 7.7 µM) and 31.2% under setting [1]. For the same molecule, the percent response (vesicle binding) by setting is: under setting [1], 590% (inactive); (response, at 7.7 µM) 1000%.

On to `COc1ccc(CCCC(=O)NC(C)c2ccccc2)cc1` (configuration not stated), for which the double positive events by setting is: (at 7.7 µM) 12.2%; under setting [1], 15.2%. Also, the percent response (vesicle binding) is, setting by setting: under setting [1], 93.8% (inactive); (response, at 7.7 µM) 104%.

For `CCOC(=O)N1CCN(C(=O)c2ccc(N3CCCC3=O)cc2)CC1`, the double positive events by setting is: (at 7.7 µM) 9.7%; under setting [1], 22.5%. For the same molecule, the percent response (vesicle binding) was 213% (inactive) under setting [1] and 150% (response, at 7.7 µM).

`CCOc1ccccc1NC(=O)c1ccc(CN2CCc3ccccc3C2)cc1`: the double positive events reads like this: (at 7.7 µM) 11.5%; under setting [1], 30%. Besides, the percent response (vesicle binding) reads like this: under setting [1], 739% (inactive); (response, at 7.7 µM) 110%.
